# Measured values taken from ChEMBL document CHEMBL4296182, “CO-ADD screening of NIH NCI Diversity Set V”.
# For part of these data: Measured potencies and affinities stand elsewhere.
# What was measured:
# Staphylococcus aureus = assay: Antibacterial activity against Staphylococcus aureus MRSA ATCC 43300 (CO-ADD:GP_020); MIC in CAMBH media using NBS plates, by Resazurin F(560/590); format: functional; details: Concentration 20 uM, ASSAY_TEST Inhibition of Bacterial Growth, detection method Resazurin, Fluorescence (ex560/em590), MEDIA CAMHB, plate type 384well, CORNING #3640, time 18 hr
# Acinetobacter baumannii = assay: Antibacterial activity against Acinetobacter baumannii ATCC 19606 (CO-ADD:GN_034); MIC in CAMBH media using NBS plates, by Resazurin F(560/590); format: functional; details: Concentration 20 uM, ASSAY_TEST Inhibition of Bacterial Growth, detection method Resazurin, Fluorescence (ex560/em590), MEDIA CAMHB, plate type 384well, CORNING #3640, time 18 hr
# Escherichia coli = assay: Antibacterial activity against Escherichia coli ATCC 25922 (CO-ADD:GN_001); MIC in CAMBH media using NBS plates, by Resazurin F(560/590); format: functional; details: Concentration 20 uM, ASSAY_TEST Inhibition of Bacterial Growth, detection method Resazurin, Fluorescence (ex560/em590), MEDIA CAMHB, plate type 384well, CORNING #3640, time 18 hr
# Klebsiella pneumoniae = details: Concentration 20 uM; ASSAY_TEST Inhibition of Bacterial Growth; detection method Absorption (OD600); MEDIA CAMHB; plate type 384well; NBS; CORNING #3640; time 18 hr
# Candida albicans = details: 20 µM
# Cryptococcus neoformans = details: Concentration 20 uM; ASSAY_TEST Inhibition of Fungal Growth; detection method Resazurin; Absorption (OD600-OD570); plate type 384well; NBS; CORNING #3640
compound,measurement,setting,value
Cc1cccc2cc3cccc(C)c3nc12,Inhibition,Staphylococcus aureus,-5.52%
same,Inhibition,Acinetobacter baumannii,-11.71%
same,Inhibition,Escherichia coli,-1.48%
same,Inhibition,Klebsiella pneumoniae,1.32%
same,Inhibition,Candida albicans,0.25%
same,Inhibition,Cryptococcus neoformans,-5.61%
CSc1c(N(C)C)c(=O)c1=S,Inhibition,Staphylococcus aureus,-5.31%
same,Inhibition,Acinetobacter baumannii,-13.14%
same,Inhibition,Escherichia coli,11.42%
same,Inhibition,Klebsiella pneumoniae,6.17%
same,Inhibition,Candida albicans,1.7%
same,Inhibition,Cryptococcus neoformans,-16.36%
Cc1ccc(NC(=O)Nc2c(Cl)cccc2Cl)cn1,Inhibition,Staphylococcus aureus,20.25%
same,Inhibition,Acinetobacter baumannii,-2.44%
same,Inhibition,Escherichia coli,-14.35%
same,Inhibition,Klebsiella pneumoniae,6.22%
same,Inhibition,Candida albicans,3.4%
same,Inhibition,Cryptococcus neoformans,18.5%
CSc1ccc(NC(=O)Nc2cc(C)ccn2)cc1,Inhibition,Staphylococcus aureus,4.66%
same,Inhibition,Acinetobacter baumannii,-16.85%
same,Inhibition,Escherichia coli,9.5%
same,Inhibition,Klebsiella pneumoniae,13.34%
same,Inhibition,Candida albicans,0.13%
same,Inhibition,Cryptococcus neoformans,-8.58%
NNC(=O)Cc1cc(O)[nH]n1,Inhibition,Staphylococcus aureus,0.66%
same,Inhibition,Acinetobacter baumannii,-1.89%
same,Inhibition,Escherichia coli,4.91%
same,Inhibition,Klebsiella pneumoniae,-1.33%
same,Inhibition,Candida albicans,1.93%
same,Inhibition,Cryptococcus neoformans,-9.5%
CCc1noc2cc(-c3ccccc3)n(C)c(=O)c12,Inhibition,Staphylococcus aureus,-11.16%
same,Inhibition,Acinetobacter baumannii,2.9%
same,Inhibition,Escherichia coli,-6.9%
same,Inhibition,Klebsiella pneumoniae,8.09%
same,Inhibition,Candida albicans,1.75%
same,Inhibition,Cryptococcus neoformans,-7.67%
O=C(c1ccccc1)C1N=NCC1c1ccc(Cl)cc1 (stereo not given),Inhibition,Staphylococcus aureus,21.05%
same,Inhibition,Acinetobacter baumannii,1.64%
same,Inhibition,Escherichia coli,18.84%
same,Inhibition,Klebsiella pneumoniae,8.27%
same,Inhibition,Candida albicans,8.01%
same,Inhibition,Cryptococcus neoformans,-11.46%
COC(=O)C1=C(C(=O)OC)[C@@H]2CCC[C@H]1[C@H]1[C@@H]2N=NN1c1ccccc1,Inhibition,Staphylococcus aureus,22.18%
same,Inhibition,Acinetobacter baumannii,-12.99%
same,Inhibition,Escherichia coli,6.51%
same,Inhibition,Klebsiella pneumoniae,9.18%
same,Inhibition,Candida albicans,2.48%
same,Inhibition,Cryptococcus neoformans,8.73%
CSC(=O)NC(=O)NC(=O)c1ccc([N+](=O)[O-])cc1,Inhibition,Staphylococcus aureus,9.19%
same,Inhibition,Acinetobacter baumannii,0.18%
same,Inhibition,Escherichia coli,3.52%
same,Inhibition,Klebsiella pneumoniae,12.66%
same,Inhibition,Candida albicans,-0.48%
same,Inhibition,Cryptococcus neoformans,44.26%
C/C(=N\NC(N)=O)c1ccc(Cl)c(-n2cccc2)c1,Inhibition,Staphylococcus aureus,16.93%
same,Inhibition,Acinetobacter baumannii,-8.65%
same,Inhibition,Escherichia coli,6.19%
same,Inhibition,Klebsiella pneumoniae,13.36%
same,Inhibition,Candida albicans,4.13%
same,Inhibition,Cryptococcus neoformans,-10.07%
Br.C=CC1CN2CCC1CC2C(O)c1ccnc2ccc(OC)cc12 (stereo not given),Inhibition,Staphylococcus aureus,-3.41%
same,Inhibition,Acinetobacter baumannii,0.49%
same,Inhibition,Escherichia coli,16.29%
same,Inhibition,Klebsiella pneumoniae,15.08%
same,Inhibition,Candida albicans,-0.01%
same,Inhibition,Cryptococcus neoformans,7.91%
N=C(N)Nc1nc2cc([N+](=O)[O-])ccc2[nH]1,Inhibition,Staphylococcus aureus,9.17%
same,Inhibition,Acinetobacter baumannii,-6.93%
same,Inhibition,Escherichia coli,5.92%
same,Inhibition,Klebsiella pneumoniae,26.99%
same,Inhibition,Candida albicans,-2.1%
same,Inhibition,Cryptococcus neoformans,-6.56%
O=c1nc(Nc2cccc(Cl)c2)oc2cc(Cl)oc(=O)c12,Inhibition,Staphylococcus aureus,6.93%
same,Inhibition,Acinetobacter baumannii,3.28%
same,Inhibition,Escherichia coli,2.7%
same,Inhibition,Klebsiella pneumoniae,6.71%
same,Inhibition,Candida albicans,20.4%
same,Inhibition,Cryptococcus neoformans,-13.47%
Cc1cc(=O)c2c(o1)C(=O)c1occc1C2=O,Inhibition,Staphylococcus aureus,-16.99%
same,Inhibition,Acinetobacter baumannii,-9.35%
same,Inhibition,Escherichia coli,-16.26%
same,Inhibition,Klebsiella pneumoniae,2.36%
same,Inhibition,Candida albicans,7.04%
same,Inhibition,Cryptococcus neoformans,24.84%
Clc1ccc(Oc2nc3c(Cl)cccc3s2)cc1Cl,Inhibition,Staphylococcus aureus,12.48%
same,Inhibition,Acinetobacter baumannii,12.9%
same,Inhibition,Escherichia coli,4.52%
same,Inhibition,Klebsiella pneumoniae,1.06%
same,Inhibition,Candida albicans,1.36%
same,Inhibition,Cryptococcus neoformans,-15.72%
NC(=O)CCC(C(=O)O)N1C(=O)C2C3CCC(C3)C2C1=O (stereo not given),Inhibition,Staphylococcus aureus,-3.52%
same,Inhibition,Acinetobacter baumannii,-4.02%
same,Inhibition,Escherichia coli,-8.27%
same,Inhibition,Klebsiella pneumoniae,4.97%
same,Inhibition,Candida albicans,2.39%
same,Inhibition,Cryptococcus neoformans,-5.24%
Clc1ccc(Nc2nnc(-c3ccc4c(c3)OCO4)o2)cc1,Inhibition,Staphylococcus aureus,-8.18%
same,Inhibition,Acinetobacter baumannii,6.42%
same,Inhibition,Escherichia coli,9.52%
same,Inhibition,Klebsiella pneumoniae,10.29%
same,Inhibition,Candida albicans,4.12%
same,Inhibition,Cryptococcus neoformans,44.25%
O=C(c1ccccc1)c1ccc(Sc2ccc([N+](=O)[O-])cc2)cc1,Inhibition,Staphylococcus aureus,11.06%
same,Inhibition,Acinetobacter baumannii,-8.42%
same,Inhibition,Escherichia coli,1.44%
same,Inhibition,Klebsiella pneumoniae,19.14%
same,Inhibition,Candida albicans,2.18%
same,Inhibition,Cryptococcus neoformans,-2.51%
CCCCSc1cc(C)nc(N)n1,Inhibition,Staphylococcus aureus,19.18%
same,Inhibition,Acinetobacter baumannii,-7.66%
same,Inhibition,Escherichia coli,11.54%
same,Inhibition,Klebsiella pneumoniae,4.75%
same,Inhibition,Candida albicans,1.09%
same,Inhibition,Cryptococcus neoformans,-5.9%
CCOc1ccc(NC(=O)N(O)C2(C#N)CCCCC2)cc1,Inhibition,Staphylococcus aureus,13.16%
same,Inhibition,Acinetobacter baumannii,8.44%
same,Inhibition,Escherichia coli,2.02%
same,Inhibition,Klebsiella pneumoniae,18.05%
same,Inhibition,Candida albicans,5.54%
same,Inhibition,Cryptococcus neoformans,-2.32%
CCOc1ccc(NC(=O)Nc2cc(C(C)C)ccc2C)cc1,Inhibition,Staphylococcus aureus,-18.22%
same,Inhibition,Acinetobacter baumannii,0.23%
same,Inhibition,Escherichia coli,-12.49%
same,Inhibition,Klebsiella pneumoniae,0.84%
same,Inhibition,Candida albicans,0.78%
same,Inhibition,Cryptococcus neoformans,21.16%
Nc1nc(O)c2ncn(C3CCCC3)c2n1,Inhibition,Staphylococcus aureus,3.29%
same,Inhibition,Acinetobacter baumannii,-9.23%
same,Inhibition,Escherichia coli,3.79%
same,Inhibition,Klebsiella pneumoniae,16.95%
same,Inhibition,Candida albicans,-0.06%
same,Inhibition,Cryptococcus neoformans,-9.03%
CN1CCN(C(=O)/C=C/c2ccc([N+](=O)[O-])o2)CC1,Inhibition,Staphylococcus aureus,14.1%
same,Inhibition,Acinetobacter baumannii,5.92%
same,Inhibition,Escherichia coli,-7.59%
same,Inhibition,Klebsiella pneumoniae,6.31%
same,Inhibition,Candida albicans,3.54%
same,Inhibition,Cryptococcus neoformans,10.04%
Cn1c(=O)c2nc(CCCc3ccc([N+](=O)[O-])cc3)[nH]c2n(C)c1=O,Inhibition,Staphylococcus aureus,7.08%
same,Inhibition,Acinetobacter baumannii,-13.97%
same,Inhibition,Escherichia coli,3.35%
same,Inhibition,Klebsiella pneumoniae,12.88%
same,Inhibition,Candida albicans,0.38%
same,Inhibition,Cryptococcus neoformans,-9.63%
CCSc1nc(C)c(C)c(O)n1,Inhibition,Staphylococcus aureus,-7.95%
same,Inhibition,Acinetobacter baumannii,-12.73%
same,Inhibition,Escherichia coli,10.67%
same,Inhibition,Klebsiella pneumoniae,6.61%
same,Inhibition,Candida albicans,2.45%
same,Inhibition,Cryptococcus neoformans,-10.18%
